The term AC50 denotes the concentration at which the activity in the assay is half-maximal.

This note sets out measurements from PubChem BioAssay (EPA / NIEHS).

Records with an inconclusive call do not appear. Active and inactive are the calls of the source. The calls were made as follows: active = hit-call score of the fitted dose curve at least 0.9, where 1 is the maximum; inconclusive = response in the unintended direction; inactive = score below 0.9.

The nature of this assay: ACEA_ER_AUC_viability: ACEA Biosciences xCELLigence Real-Time Cell Analysis on Estrogen Receptor Agonism for Viability (AID 2283782).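 Also: continuous compound exposure with impedance area under curve over 80 h; hit means loss of impedance signal meaning reduced cell growth or viability.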 The essentials:
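T47D cells preconditioned in phenol red-free RPMI with charcoal-stripped FBS, then dosed with 8-point 1:4 series from 100 uM (up to 0.5% DMSO). Impedance monitored up to ~80 h; area-under-curve loss versus DMSO taken as viability.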
As to `CCCCOC(=O)COC(=O)c1ccccc1C(=O)OCCCC`, the call was inactive.
The same measure, in the same setting: in the case of `Brc1c(Br)c(Br)c(Oc2c(Br)c(Br)c(Br)c(Br)c2Br)c(Br)c1Br` it was “inactive”; in that of `CCCCC(CC)COC(=O)Cl` (stereo not drawn), “inactive”; in that of `Brc1ccc(Br)cc1`, “inactive”.
Take `C=C(C)C(=O)OCC(CC)CCCC` (stereo not drawn): the molecule was classed as inactive.
As for `CC(C)(C)c1cc([N+](=O)[O-])cc(C(C)(C)C)c1O`, the half-maximal activity concentration (AC50) is 24.3 µM (active).
Same read-out and setting: in the case of `CCOC(=O)Cc1ccccc1` it was 50 µM (active).
With `CCOc1ccc(N)cc1`, the molecule was called inactive.
For the molecule `COCC(=O)N(c1c(C)cccc1C)[C@H](C)C(=O)OC`, the AC50 was 50 µM (active).
Turning to `C[N+](C)(C)Cc1ccccc1`, the outcome was inactive.
For `CCOP(=O)(OCC)OC(=CCl)c1ccc(Cl)cc1Cl`, the concentration at half-maximal activity (AC50) was 77.8 µM (active).
Same read-out and setting: in the case of `O=S(=O)(C(Cl)(Cl)Cl)C(Cl)(Cl)Cl` it was 5.21 µM (active).
For `C=CC(=O)NC(C)(C)CC(C)=O`, the result was inactive.
The same measure, in the same setting: in the case of `CCOC(=O)C(SP(=S)(OC)OC)c1ccccc1` (stereo not drawn) it was “inactive”; in that of `Nc1cccnc1`, “inactive”.
For `O=C(Cc1ccccc1)OCCc1ccccc1`, the AC50 is 82.5 µM (active).
On to `CC[N+](CC)(CC)CC`, for which the molecule was classed as inactive.
In the case of `C=CCN=C=S`, the outcome was inactive.
For `NC(=O)CCl`, the concentration at half-maximal activity (AC50) is 39.6 µM (active).
In the case of `CCN(CC)C(=O)C(Cl)=C(C)OP(=O)(OC)OC`, the half-maximal activity concentration (AC50) was 25.8 µM (active).
`CN(C1CCCCC1)C1CCCCC1`: the concentration at half-maximal activity (AC50) is 68.6 µM (active).
Turning to `CC(C=O)Cc1ccc2c(c1)OCO2` (stereo not drawn), the outcome was inactive.
On the same count and under the same terms, in the case of `c1ccc2c(c1)Oc1ccccc1O2` it was “inactive”.
For the molecule `c1cc[c]([Sb]([c]2ccccc2)[c]2ccccc2)cc1`, the half-maximal activity concentration (AC50) is 50 µM (active).
On to `CCOc1cc(C=O)ccc1O`, for which the molecule was called inactive.
For the molecule `O=S(=O)(c1ccc(Cl)cc1)c1cc(Cl)c(Cl)cc1Cl`, the AC50 was 69.2 µM (active).
Turning to `C1CN2CCN1CC2`, the molecule was called inactive.
Same read-out and setting: in the case of `CC(C)(C#N)N=NC(C)(C)C#N` it was “inactive”; in that of `CCCCC(CC)C(=O)Cl` (stereo not drawn), “inactive”.
For the molecule `O=C/C(Cl)=C(/Cl)C(=O)O`, the half-maximal activity concentration (AC50) was 73.9 µM (active).
For the molecule `BrCCCCBr`, the molecule was called inactive.
`O=C(O)COc1cc(Cl)c(Cl)cc1Cl`: the molecule was classed as inactive.
Take `CCCCS(=O)(=O)Cl`: the concentration at half-maximal activity (AC50) was 53.1 µM (active).
